The target of experiment [1] is Albumin (Bos taurus) (UniProt P02769). As to the kind of experiment: compounds binding labelled BSA control protein – biochemical, small-molecule microarray, Alexa647 label, 635/667 nm fluorescence, artefact control for SMM control protein annotation, profiling panel (AID 1118).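 Note: score merges 667 nm emission intensity and signal-to-noise per printed compound spot.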 The note with it: BSA-A647 binding, fluorescence 635 nm, higher = more signal.
A short description of experiment [2]: probe aXIP binding to arrayed compounds – biochemical, NeuroSMM set, 635/667 nm fluorescence, primary screen (AID 1119).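 Note: probe is the protein aXip251-270 applied at 1 µg/mL to compound-printed slides; binding of probe to printed compounds measured as 667 nm fluorescence plus signal to noise.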 The note with it: small-molecule microarray, higher = more signal, called active from +8 up or from −8 down.
A short description of experiment [3]: probe aNOTCH3 binding on compound microarray – biochemical, small-molecule microarray, 635/667 nm fluorescence, primary screen (AID 1120).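 Note: probe is a biotin-tagged antibody raised against NOTCH3 rather than NOTCH3 protein; score merges spot fluorescence near 667 nm with spot signal to noise.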 The note with it: higher = more signal.
Experiment [4] in a line: probe aNOTCH2 binding on compound microarray – biochemical, small-molecule microarray, 635/667 nm fluorescence, primary screen (AID 1121).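 Note: score merges feature fluorescence read at 667 nm with its signal to noise.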 The following applies: higher = more signal.
For experiment [5], the target named is Carbonic anhydrase 2 (Homo sapiens) (UniProt P00918). As to the kind of experiment: compounds binding carbonic anhydrase 2 – biochemical, small-molecule microarray, Alexa647-labelled CAII, profiling panel (AID 1122). The following applies: CAII-A647 binding fluorescence, higher = more signal.
The nature of experiment [6]: COS7 lysate on small-molecule microarray, probe aHis, 635 nm (AID 1123).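 Note: z-score combines 667nm fluorescence intensity with signal-to-noise per printed compound spot.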 The following applies: COS7 cell lysate, fluorescence, higher = more signal.
Experiment [7] is described as follows: probe aLAP1 signal on lysate-treated microarray – cell lysate, small-molecule microarray, COS7 lysate, primary screen (AID 1124).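 Note: lysate comes from COS7 cells expressing LAP1 and is applied at 0.3 µg/mL; score merges spot fluorescence near 667 nm with signal-to-noise over triplicate slides.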 The following applies: probe aLAP1, fluorescence, higher = more signal.
The subject of experiment [8] is Sam68 (KHDRBS1). As to the kind of experiment: compounds binding KHDRBS1 protein – biochemical, small-molecule microarray, 635 nm fluorescence, primary screen (AID 1125).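 Note: score merges 667 nm channel intensity with signal to noise over triplicate slides.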 The following applies: higher = more signal.
Experiment [9] has as its system Chordin-like protein 2 (CHRDL2). As to the kind of experiment: compounds binding chordin-like 2 – biochemical, small-molecule microarray, 635 nm fluorescence, primary screen (AID 1126).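 Note: printed compound slides probed with Chrdl2 protein at 4 µg/mL for 1 h at 4 C; score merges 667 nm emission intensity with signal to noise over three replicate slides.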 The following applies: fluorescence 635 nm, higher = more signal.
In experiment [10] the target is Concanavalin-A (Canavalia ensiformis) (UniProt P02866). Nature of the experiment: compounds binding concanavalin A lectin – biochemical, small-molecule microarray, Alexa647 label, 635 nm, artefact control for SMM control protein annotation, primary screen (AID 1127).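 Note: z combines 667 nm emission intensity with signal-to-noise across three replicate slides.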 The note with it: ConA-A647 binding fluorescence, higher = more signal.
A short description of experiment [11]: compounds binding Alexa647 anti-His antibody – biochemical, small-molecule microarray, 635 nm fluorescence, artefact control for SMM control protein annotation, primary screen (AID 1128).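 Note: score merges feature fluorescence with signal-to-noise for each printed compound spot.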 The following applies: higher = more signal.
Experiment [12] concerns Human papillomavirus type 1a E7 protein (residues 1-88). Nature of the experiment: HPV1a E7 small-molecule binders, primary screen, biochemical, small-molecule microarray, residues 1-88, 635 nm (AID 1129). The following applies: small-molecule microarray binding, fluorescence 635 nm; higher = more signal.
Experiment [13] concerns the target Focal adhesion kinase 1 (Homo sapiens) (UniProt Q05397). Nature of the experiment: PTK2 protein binding on printed compound slides – biochemical, small-molecule microarray, 635/667 nm fluorescence, BSA, DTT, primary screen (AID 1130).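 Note: composite of spot emission at 667 nm and signal to noise over triplicate slides.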 The note with it: 635 nm fluorescence, higher = more signal.
Experiment [14] has as its system Fibrinogen (Alexa647-labelled). As to the kind of experiment: Alexa647-fibrinogen binding to printed small molecules – biochemical, small-molecule microarray, 635/667 nm fluorescence, artefact control for SMM control-protein annotation, profiling panel (AID 1131).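 Note: z-score merges 667 nm fluorescence with per-spot signal-to-noise over triplicate slides.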 The note with it: fibrinogen-A647 binding fluorescence, higher = more signal.
For experiment [15], the target named is Follistatin (Homo sapiens) (UniProt P19883). Nature of the experiment: FST protein binding to printed compounds – biochemical, small-molecule microarray, 635/667 nm fluorescence, primary screen (AID 1132). The following applies: 635 nm fluorescence, higher = more signal.
Experiment [16] concerns the target Fibroblast growth factor 2 (Homo sapiens) (UniProt P09038). Nature of the experiment: basic fibroblast growth factor binding to printed compounds – biochemical, small-molecule microarray, 635/667 nm fluorescence, primary screen (AID 1133). The following applies: FGF2, fluorescence 635/667, higher = more signal.
A short description of experiment [17]: JC-1 mitochondrial potential readout, lung cancer cells – cell-based, A549, JC-1 fluorescence, basal, 24 h, 100 nL, profiling panel (AID 1138).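 Note: A549 lung adenocarcinoma cells under basal conditions with no added stimulus; test concentration not given here.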 The note with it: higher = more signal.
Experiment [18] deals with Lefty1. Nature of the experiment: Lefty1 protein binding to printed compounds – biochemical, small-molecule microarray, 635/667 nm fluorescence, primary screen (AID 1139). The note with it: fluorescence 635/667, higher = more signal.
In experiment [19] the test system is wheat germ agglutinin (Triticum aestivum), Alexa647-labelled. As to the kind of experiment: Alexa647-WGA lectin binding to printed small molecules – biochemical, small-molecule microarray, 635/667 nm fluorescence, artefact control for SMM control-protein annotation, profiling panel (AID 1140).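 Note: score merges 667 nm feature emission with signal to noise over triplicate slides.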 The note with it: WGA-A647 binding, 635 nm fluorescence, higher = more signal.

Experiment [20] has as its target Luciferin 4-monooxygenase (Photinus pyralis) (UniProt P08659). Nature of the experiment: inhibition of purified Photinus pyralis luciferase – biochemical, luminescence, purified enzyme, 2006 set, primary screen (AID 1141).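 Note: cell-free assay with purified firefly luciferase at 100 ng per well in PBS; test concentration not given here.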 The following applies: purified firefly luciferase, SteadyGlo luminescence, 30 min; higher = more signal, called active from +8 up or from −8 down.

In PubChem BioAssay one finds composite z-score, composite Z-score and z-score data, which are given here for five compounds.

The source made the active and inactive calls.

Chain of Follistatin (Homo sapiens) (P19883 whole entry, looked up): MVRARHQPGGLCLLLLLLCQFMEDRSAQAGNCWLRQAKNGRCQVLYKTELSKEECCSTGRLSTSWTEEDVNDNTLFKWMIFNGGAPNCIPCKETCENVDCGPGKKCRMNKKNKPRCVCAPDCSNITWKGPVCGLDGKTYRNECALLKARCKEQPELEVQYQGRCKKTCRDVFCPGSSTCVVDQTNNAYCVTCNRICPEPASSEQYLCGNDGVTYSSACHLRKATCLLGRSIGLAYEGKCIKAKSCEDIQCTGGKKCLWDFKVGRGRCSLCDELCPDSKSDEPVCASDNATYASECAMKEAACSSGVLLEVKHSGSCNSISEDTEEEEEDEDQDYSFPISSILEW
Chain of Fibroblast growth factor 2 (Homo sapiens) (P09038 whole entry, looked up): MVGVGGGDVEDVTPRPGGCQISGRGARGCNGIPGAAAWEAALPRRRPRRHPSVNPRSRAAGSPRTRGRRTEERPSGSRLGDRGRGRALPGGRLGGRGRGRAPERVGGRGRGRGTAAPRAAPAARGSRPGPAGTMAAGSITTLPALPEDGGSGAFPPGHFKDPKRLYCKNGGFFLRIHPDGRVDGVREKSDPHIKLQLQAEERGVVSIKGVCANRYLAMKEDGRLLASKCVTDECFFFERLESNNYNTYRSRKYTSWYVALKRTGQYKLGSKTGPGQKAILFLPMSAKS
Chain of Luciferin 4-monooxygenase (Photinus pyralis) (P08659 whole entry, looked up): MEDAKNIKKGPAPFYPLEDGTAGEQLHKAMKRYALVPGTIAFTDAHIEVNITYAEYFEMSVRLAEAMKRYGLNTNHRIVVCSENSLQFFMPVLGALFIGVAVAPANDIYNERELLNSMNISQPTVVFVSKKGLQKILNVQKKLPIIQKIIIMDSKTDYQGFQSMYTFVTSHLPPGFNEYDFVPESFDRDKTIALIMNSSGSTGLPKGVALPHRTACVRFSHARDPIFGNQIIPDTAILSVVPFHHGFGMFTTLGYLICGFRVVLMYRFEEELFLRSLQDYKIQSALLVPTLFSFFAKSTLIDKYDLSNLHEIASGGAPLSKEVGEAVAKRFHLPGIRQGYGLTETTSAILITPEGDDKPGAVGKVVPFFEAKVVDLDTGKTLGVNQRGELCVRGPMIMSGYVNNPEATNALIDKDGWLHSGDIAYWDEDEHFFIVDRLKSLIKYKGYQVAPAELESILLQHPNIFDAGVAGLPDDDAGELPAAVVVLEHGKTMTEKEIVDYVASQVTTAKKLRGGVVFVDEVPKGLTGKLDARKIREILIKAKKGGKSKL
Chain of Albumin (Bos taurus) (P02769 whole entry, looked up): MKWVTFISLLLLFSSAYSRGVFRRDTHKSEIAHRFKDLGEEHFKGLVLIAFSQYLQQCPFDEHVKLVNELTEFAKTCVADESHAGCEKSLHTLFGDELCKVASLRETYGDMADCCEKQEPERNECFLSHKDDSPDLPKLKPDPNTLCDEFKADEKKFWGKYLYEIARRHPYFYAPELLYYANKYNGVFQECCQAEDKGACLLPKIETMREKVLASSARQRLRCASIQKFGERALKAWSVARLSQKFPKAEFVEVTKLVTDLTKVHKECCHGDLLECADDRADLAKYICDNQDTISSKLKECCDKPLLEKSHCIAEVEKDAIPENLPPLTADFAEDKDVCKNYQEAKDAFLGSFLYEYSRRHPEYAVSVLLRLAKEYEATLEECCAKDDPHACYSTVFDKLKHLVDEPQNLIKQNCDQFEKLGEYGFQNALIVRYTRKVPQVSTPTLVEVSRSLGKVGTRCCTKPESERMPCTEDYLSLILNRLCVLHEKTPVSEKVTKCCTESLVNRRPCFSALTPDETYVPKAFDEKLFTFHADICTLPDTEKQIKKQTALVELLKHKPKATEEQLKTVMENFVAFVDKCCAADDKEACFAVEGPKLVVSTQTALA
Chain of Concanavalin-A (Canavalia ensiformis) (P02866 whole entry, looked up): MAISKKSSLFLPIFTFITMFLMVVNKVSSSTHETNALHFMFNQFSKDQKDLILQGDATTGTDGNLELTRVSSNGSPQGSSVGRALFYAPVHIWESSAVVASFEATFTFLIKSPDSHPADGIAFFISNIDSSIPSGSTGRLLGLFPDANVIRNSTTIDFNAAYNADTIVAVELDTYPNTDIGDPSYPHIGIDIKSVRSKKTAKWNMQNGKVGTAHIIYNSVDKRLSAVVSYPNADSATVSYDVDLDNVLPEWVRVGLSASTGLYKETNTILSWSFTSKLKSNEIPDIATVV
Chain of Focal adhesion kinase 1 (Homo sapiens) (Q05397 whole entry, looked up): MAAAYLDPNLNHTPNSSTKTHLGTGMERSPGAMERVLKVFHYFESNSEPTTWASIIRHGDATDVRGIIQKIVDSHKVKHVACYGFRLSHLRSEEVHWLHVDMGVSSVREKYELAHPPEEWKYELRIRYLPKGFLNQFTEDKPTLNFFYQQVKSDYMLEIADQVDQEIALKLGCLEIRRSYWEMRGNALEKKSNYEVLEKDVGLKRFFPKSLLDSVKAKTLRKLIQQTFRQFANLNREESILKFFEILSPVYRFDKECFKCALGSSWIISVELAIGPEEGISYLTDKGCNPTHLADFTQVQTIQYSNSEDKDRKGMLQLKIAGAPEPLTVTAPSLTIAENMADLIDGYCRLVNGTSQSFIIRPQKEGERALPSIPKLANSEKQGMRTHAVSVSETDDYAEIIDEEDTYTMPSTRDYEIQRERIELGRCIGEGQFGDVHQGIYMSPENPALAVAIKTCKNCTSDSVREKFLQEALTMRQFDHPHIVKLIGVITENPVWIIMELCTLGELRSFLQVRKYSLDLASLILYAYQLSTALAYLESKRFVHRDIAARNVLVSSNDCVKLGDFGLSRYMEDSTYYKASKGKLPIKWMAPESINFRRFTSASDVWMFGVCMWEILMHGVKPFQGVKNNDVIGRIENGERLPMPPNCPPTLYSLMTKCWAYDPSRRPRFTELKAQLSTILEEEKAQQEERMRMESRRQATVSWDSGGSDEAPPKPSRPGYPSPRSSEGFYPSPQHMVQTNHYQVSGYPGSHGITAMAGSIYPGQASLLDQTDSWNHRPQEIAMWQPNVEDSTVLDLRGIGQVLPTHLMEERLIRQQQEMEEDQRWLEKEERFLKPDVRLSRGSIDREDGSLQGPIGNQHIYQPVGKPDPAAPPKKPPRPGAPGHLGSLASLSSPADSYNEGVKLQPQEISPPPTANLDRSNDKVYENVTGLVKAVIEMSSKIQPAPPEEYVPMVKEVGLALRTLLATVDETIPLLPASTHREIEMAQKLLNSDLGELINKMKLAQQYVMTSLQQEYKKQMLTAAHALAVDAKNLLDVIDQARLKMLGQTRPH

On to `CC(C)C[C@@H]1NC(=O)CNC(=O)[C@@]23C(=O)N[C@@H](Cc4ccccc4)C2[C@H](C)[C@@]2(C)O[C@H]2C3/C=C/C/C=C\CNC1=O` (stereo not given in full), for which the composite z-score in [1] is -0.007; in experiment [3], 0.0026; in experiment [4], -0.102; in experiment [5], 0.461; in experiment [6] it was 0.718; in [7] it was 0.461. The composite z-score was 1.29 in experiment [8]; 0.764 in experiment [9]; -0.404 in experiment [10]; 0.678 in [11]; 0.331 in experiment [12]; -0.183 in experiment [13]. For the same compound, the composite z-score in experiment [14] was 0.949; in [15] it was 1.08; in experiment [16] it was 0.759; in [18] it was 1.07; in experiment [19], -0.0197. Besides, the composite Z-score in [2] was 0.692 (inactive). Moreover, the z-score was 0.036 in experiment [17] and -0.14 (inactive) in experiment [20].
With `COCCOC(=O)N1C(=O)[C@@]2(c3cc(C#CCNC(N)=O)ccc31)[C@H](c1ccc(OCCO)cc1)N1[C@H](c3ccccc3)[C@H](c3ccccc3)OC(=O)[C@H]1[C@@H]2C(=O)NC[C@H](O)c1ccccc1`, the composite z-score in experiment [1] is 0.633; in experiment [3], 0.206; in [4], -0.013; in experiment [5] it was 0.225; in [6] it was 0.0755; in experiment [7], 0.442. Besides, the composite z-score is 1.29 in experiment [8]; 0.84 in experiment [9]; 1.14 in [10]; 0.626 in [11]; 0.984 in experiment [12]; 0.445 in [13]. Also, the composite z-score in [14] is 0.942; in experiment [15] it was 1.37; in [16] it was 1; in [18] it was 1.16; in experiment [19], 0.768. In addition, the composite Z-score in experiment [2] was -0.524 (inactive). Moreover, the z-score is -1.19 in [17] and 0.0945 (inactive) in experiment [20].
`CN(C)C(=O)[C@]1(CCS(=O)(=O)c2ccccc2)N=C(c2ccc(OCCCO)cc2)O[C@@H]1c1ccccc1`: the composite z-score was 0.907 in experiment [1]; 0.201 in [3]; -0.0676 in [4]; 0.769 in experiment [5]; 2.99 in experiment [6]; 0.565 in [7]. Also, the composite z-score was 1.3 in [8]; -0.0707 in experiment [9]; 0.937 in [10]; 1.57 in experiment [11]; 1.26 in experiment [12]; 1.23 in [13]. Further, the composite z-score is 1 in experiment [14]; 1.29 in experiment [15]; 0.345 in experiment [16]; 0.476 in experiment [18]; -0.0414 in [19]. Further, in experiment [2], the composite Z-score was 0.462 (inactive). Further, the results for the z-score in experiment [17] and in experiment [20] were 0.17 and 0.396 (inactive), respectively.
On to `O=c1cccc(-c2ccc(F)cc2)o1`, for which the composite z-score in experiment [1] is 0.445; in experiment [3], 0.176; in experiment [4], -0.0527; in [5], -0.114; in [6], -0.218; in experiment [7] it was 0.403. Further, the composite z-score in [8] was determined as 0.501; in experiment [9] it was 0.556; in experiment [10], 0.354; in [11] it was 0.198; in experiment [12], 0.734; in [13] it was 0.111. In addition, the composite z-score in [14] was -0.191; in [15], 0.456; in experiment [16], 0.898; in experiment [18] it was 0.571; in [19], 0.62. In experiment [2], the composite Z-score was -0.261 (inactive). Also, the results for the z-score in experiment [17] and in [20] were -0.0822 and 1.73 (inactive), respectively.
As for `COc1ccc([Si](C)(C)[C@@H]2[C@@H](CCn3cc([C@H](O)c4ccccc4)nn3)O[C@]3(C(=O)N(c4ccccc4)c4ccccc43)[C@H]2C)cc1`, the composite z-score in experiment [1] was -0.591; in [3] it was -0.145; in experiment [4], -0.131; in experiment [5] it was 0.0028; in [6], 0.233; in experiment [7] it was -0.232. In addition, the composite z-score in experiment [8] was 0.548; in [9], -0.063; in [10] it was 0.503; in experiment [11] it was -0.684; in experiment [12] it was 0.386; in experiment [13], 0.474. Also, the composite z-score is -0.308 in experiment [14]; 0.586 in experiment [15]; 0.184 in [16]; 0.424 in experiment [18]; -0.348 in [19]. In experiment [2], the composite Z-score is -0.424 (inactive). Also, the z-score is 0.00801 in experiment [17] and 0.389 (inactive) in experiment [20].
